In PubChem BioAssay AID720513 (Broad Institute, 2013):
About 480 (23%) of roughly 2,100 compounds were called active. About 5% were inconclusive and are not listed.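 Rule for the calls: active = fitted curve reaches 40% activation at or below the top valid concentration, in every replicate test; inconclusive = replicate tests disagree on the call; inactive = the rest, including activity in the opposite direction.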 Not all results are given here. Results with a measured potency or affinity are listed apart.

Assay: activators raising PGC1a acetylation in cells, dose response, cell-based, cherry-picked samples, set 6 (AID 720513);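 note: cells made to overexpress flag tagged PGC1a plus GCN5 acetyltransferase by viral infection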
Conditions: U2OS PGC1a acetylation AlphaLISA, overnight, 0 = neutral, -100 = inhibitor control; series mostly up to 19.5 µM

outcome, inactive:
O=C(COc1ccc(Cl)cc1Cl)NCCCN1CCOCC1, COc1cc(NS(=O)(=O)c2ccc(N)cc2)nc(OC)n1, CN(C)S(=O)(=O)c1ccc(N2CCCC2)c(C(=O)NCc2cccc(C(F)(F)F)c2)c1, COc1ccc(NC(=O)N[C@@H]2CC[C@H](CCn3cc(-c4ccccc4F)nn3)O[C@H]2CO)cc1, COc1ccccc1C1c2c(C)nn(-c3ccccc3)c2NC(=O)C1NC(=O)c1ccccc1 (centres undefined), Cn1cnnc1Sc1ccc(/C=C/C(=O)c2ccc(O)cc2)cc1[N+](=O)[O-], O=C(Nc1ccc(F)cc1)N1CCCCN2[C@H](CO)[C@H](c3ccc(C#Cc4ccccc4)cc3)[C@H]2C1, O=C(Nc1ccc(F)cc1)c1ccccc1, CC(C)NC(=O)N(C)C[C@H]1OCCCC[C@@H](C)Oc2ccc(NC(=O)CCCN(C)C)cc2C(=O)N([C@@H](C)CO)C[C@@H]1C, C[C@@H]1CN([C@@H](C)CO)C(=O)CCCn2cc(nn2)CO[C@H]1CN(C)Cc1ccncc1, C#CC(=O)N(c1ccc(OC)c(OC)c1)C(C(=O)NC1CCCC1)c1cccs1 (centres undefined), C#CC(=O)N(c1ccc(OC)cc1OC)C(C(=O)NC1CCCC1)c1cccs1 (centres undefined), COc1ccc(N2C(=O)CC2(/C=C/c2ccccc2OC)C(=O)NC2CCCC2)cc1 (centres undefined), C#CC(=O)N(c1cccc(OC)c1)C(C(=O)NC1CCCC1)c1cccs1 (centres undefined), O=C(NC1CCCCC1)C(c1ccc2ncccc2c1)N(Cc1ccc2c(c1)OCO2)C(=O)c1ccc2c(c1)OCCO2 (centres undefined), CCCCN(C(=O)CCC(=O)Nc1cc(C)on1)C(C(=O)NC1CCCC1)c1ccc(OC)cc1 (centres undefined), CCCC(C(=O)NC(C)(C)C)N(Cc1ccc(F)cc1)C(=O)c1snc(C(N)=O)c1N (centres undefined), CC12CC(c3ccccc3O1)N(C(=O)c1ccc(Br)o1)C(=O)N2c1ccccc1 (centres undefined), CCCOc1ccccc1-n1sc2c(c1=S)-c1cc(OC)cc3c1N(C(=O)C3=O)C2(C)C, COc1cccc(-c2nn(-c3ccccc3)cc2CN(C)C(C)c2ccncn2)c1 (centres undefined), Cc1c(NC(=O)c2ccccc2NS(=O)(=O)c2ccc(Br)cc2)c(=O)n(-c2ccccc2)n1C, CCOC(=O)C1=C(NC(=O)c2ccc(Br)o2)Nc2ccccc2N=C1, CCCNC(=O)N(C)C[C@H]1Oc2cc(C#CC(C)C)ccc2S(=O)(=O)N([C@@H](C)CO)C[C@H]1C, CC(C)C#Cc1cnc2c(c1)C(=O)N([C@H](C)CO)C[C@H](C)[C@H](CN(C)C(=O)CN1CCOCC1)O2, Cc1cc(-c2ccc(Cl)cc2)n2ncnc2n1, CO[C@@H]1CN(C)C(=O)c2cc(NC(C)=O)ccc2OC[C@H](C)N(C(=O)c2cccnc2)C[C@H]1C, COc1ccc(C2c3c(oc4ccccc4c3=O)C(=O)N2CCN2CCOCC2)cc1OC (centres undefined), CCOc1ccc2c(c1)C(C)=CC(C)(C)N2S(=O)(=O)c1ccc(NC(C)=O)cc1, Cn1cnc(S(=O)(=O)N2C[C@@H](O)COC[C@H]3O[C@H](CC(=O)NCc4cc(F)cc(F)c4)CC[C@@H]32)c1, CCn1c(COc2ccc(=O)n(-c3ccccc3)n2)nnc1SCc1ccc(C)cc1, O=S(=O)(Nc1nc2c(s1)CCCC2)c1ccc(F)cc1, CC(C)(C)Cc1nnc(NS(=O)(=O)c2ccc(F)cc2)s1, CC(C)CC#Cc1ccc2c(c1)O[C@@H](CN(C)C)[C@H](C)CN([C@@H](C)CO)S2(=O)=O, Cn1ccc2cc(OCc3ccccc3)ccc21, N=c1sccn1CC(=O)Nc1ccccc1Sc1ccccc1, Cc1cc(C)c(S(=O)(=O)N2CC=C(c3ccccc3)CC2)c(C)c1, COC(=O)c1c(C)oc(C)c1S(=O)(=O)Nc1ccccc1, CCCCCCNC(=O)c1ncn[nH]1, O=C(N[C@@H]1CC[C@@H](CCNS(=O)(=O)c2ccccc2Cl)O[C@@H]1CO)c1ccc(F)cc1, N=C1C(c2nc3ccccc3s2)=C(O)CN1NC(=O)c1ccc([N+](=O)[O-])cc1, O=C(Nc1ccc(OC(=O)c2ccccc2)c(-c2nc3ccccc3s2)c1)c1ccccc1, O=C(NCC1CCCO1)c1cc2c([nH]c3ccccc32)c(-c2cccc(Cl)c2)n1 (centres undefined), CNC[C@@H]1OCCCC[C@@H](C)Oc2ccc(NS(=O)(=O)c3ccc(C)cc3)cc2C(=O)N([C@H](C)CO)C[C@@H]1C, COc1cc(Cl)c(S(=O)(=O)N2CC(C)OC(C)C2)cc1Cl (centres undefined), O=C(OCc1nc(-c2ccccc2)oc1COC(=O)c1ccco1)c1ccco1, COc1ccc(N(CC(=O)Nc2ccccc2Cl)S(=O)(=O)c2ccc(C)cc2)cc1OC, Cc1cc(Cl)ccc1OCC(=O)Nc1cccc(S(=O)(=O)NC2=NCCCCC2)c1, N#CC1=C(N)Oc2c(ccc3ccccc23)C1c1ccsc1 (centres undefined), C[C@H]1CN([C@@H](C)CO)C(=O)c2cc(C#Cc3ccccc3)cnc2O[C@@H]1CN(C)C(=O)c1ccccc1F, c1cncc(CNc2ncnc3ccc(-c4ccoc4)cc23)c1, COC(=O)c1cc(CN2C(=O)c3ccccc3C2=O)c(O)c([N+](=O)[O-])c1, O=C(Nc1nc(-c2ccccn2)cs1)c1ccccc1-n1cnnn1, O=C(Nc1ccccc1N1CCOCC1)C1(c2ccc(Cl)cc2)CCC1, O=C(c1ccc(CN2CCOCC2)cc1)N1CCN(Cc2ccccc2)CC1, C#CCN1C(=O)C(O)(CC(=O)c2ccc(OC)c(OC)c2)c2ccccc21 (centres undefined), CC(C)C#Cc1cnc2c(c1)C(=O)N([C@H](C)CO)C[C@H](C)[C@H](CN(C)C(=O)c1ccccn1)O2, CCOc1ccc(N2CC(C(=O)Nc3ccc(S(=O)(=O)NCC4CCCO4)cc3)CC2=O)cc1 (centres undefined), O=C(c1cccc(N2C(=O)C3C4C=CC(C4)C3C2=O)c1)N1CCCc2ccccc21 (centres undefined), COc1ccc(F)cc1CN1CCN(CC(=O)N2CCc3ccccc32)CC1
